BJeLR viability: kills HRASV12-expressing BJeLR cells; BJeLR (HRASV12) viability, CellTiter-Glo ATP luminescence, 48 h; inhibition, % (concentration not given with the values); 300,000 compounds, 0.17% hits; AID 1554; in the data active means inhibition above about 50%
SSB-PriA inh: inhibitors of Klebsiella pneumoniae PriA binding to SSB C-terminal tail; AlphaScreen SSBct-PriA binding, biotinylated peptide; AID 1272365; 430,000 compounds, 0.6% hits; inhibition, % at 33 µM; in the data active means inhibition mostly above about 37%, no sharp cut-off; inactive means mostly below about 20%
PrP 5UTR inh: inhibition of PrP 5' UTR reporter expression; cell-based PrP 5' UTR mRNA reporter, plate reader; inhibition, % (test concentration not listed); 340,000 compounds, 0.35% hits; in the data active means inhibition above about 52%
3CLpro inhibitor: SARS-CoV 3CLpro protease inhibition | P0C6X7 | recombinant SARS-CoV 3CLpro, quenched FRET peptide cleavage | inhibition, % at 6 µM | 290,000 compounds, 0.14% hits | AID 1706; in the data active means inhibition above about 12%
PrPC TRFRET: cell surface PrPC inhibition, primary TR-FRET screen; TR-FRET read-out; 370,000 compounds, 0.43% hits; inhibition, % at 13.8 µM; AID 720596; P04156; in the data active means inhibition above about 24%
PrPC TRFRET cf: confirmation of inhibitors of cell surface human prion protein | inhibition, % at 13.8 µM | AID 743200 | shares compounds with PrPC TRFRET | 1,500 compounds, 65% hits | cell surface PrPC level, TR-FRET; in the data active means inhibition above about 25%
LD9 cytotox: kills or reduces viability of LD9 cells in PrPc counter-screen | shares compounds with PrPC TRFRET | LD9 cells cytotoxicity, luminescence viability | inhibition, % at 13.8 µM | 1,500 compounds, 29% hits | AID 743201; in the data active means inhibition above about 9.5%
A number is an active result; 0 = inactive; - = no result shown. The list is not random: actives were taken first. Their share in the collection is about 1.2%.

SMILES	BJeLR viability	SSB-PriA inh	PrP 5UTR inh	3CLpro inhibitor	PrPC TRFRET	PrPC TRFRET cf	LD9 cytotox
CCC(=O)Nc1nc(-c2ccccn2)cs1	-	0	-	-	-	-	-
CCS(=O)(=O)N1CCc2ccc(NS(=O)(=O)CCc3ccccc3)cc2C1	-	0	-	-	-	-	-
C[C@H](N)C12CC3CC(CC(C3)C1)C2	-	0	-	-	-	-	-
COc1ccc(NC(=O)N2c3ccccc3C(C)=CC2(C)C)cc1	0	0	0	0	0	-	-
COc1ccc(CC(=O)Nc2cc(Cl)ccc2C(=O)O)cc1	-	0	0	0	0	-	-
Cc1cccc2c(=O)c(-c3ccc4c(c3)OCO4)c(NC(=O)c3ccco3)oc12	0	0	0	0	63.5	66.5	0
COC(=O)C1=C(C)N(CC(C)C)C(=S)NC1c1cccc(OC)c1 (stereo not given)	-	-	-	-	0	-	-
CN1CCN(CCCN2c3ccccc3Sc3ccc(Cl)cc32)CC1	0	0	0	0	0	-	-
CCc1ccccc1N(C)S(=O)(=O)c1ccc2[nH]cc(C(=O)N3CCc4ccccc43)c(=O)c2c1	0	0	0	0	100.4	0	0
COc1ccc(C)c2sc(N3CCN(C(=O)c4ccno4)CC3)nc12	-	0	-	-	-	-	-
CCOC(=O)N1CCC(NC(=O)c2sc(-c3nnn(-c4ccc(C)c(C)c4)c3C)nc2C)CC1	-	0	-	-	-	-	-
c1ccc(Nc2nc(-c3ccccn3)cs2)cc1	0	0	0	0	0	-	-
C=CCOc1ccc(C2NC(=S)NC(C)=C2C(=O)c2ccccc2)cc1OC (stereo not given)	0	0	0	0	43	50	0
CCOC(=O)[C@H](Oc1ccc2c(=O)c(-c3ccc(OC)c(OC)c3)c(C)oc2c1)c1ccccc1	-	0	-	-	-	-	-
COc1cc2c(cc1OC)C(C(C#N)=NO)=NC(C)(C)C2	-	0	-	-	-	-	-
COc1cc(/C=C/C(=O)NCCn2c(C)cc3ccccc32)cc(OC)c1OC	0	48.4	0	0	48.8	0	10.2
CC(=O)Nc1sc2c(c1-c1nc3ccccc3s1)CN(C(C)C)CC2	-	0	0	-	37.7	0	25.8
O=c1c2nnn(Cc3ccccc3Cl)c2ncn1Cc1nc(-c2ccc(F)cc2)no1	-	0	-	-	-	-	-
O=C(CSc1ncnc2ccccc12)NCc1ccco1	0	0	0	0	76	77	0
CCCCCCCn1ccc(=N)cc1	0	0	0	0	0	-	-
CCOc1ccc2[nH]cc(C(=O)NCc3ccccc3)c(=O)c2c1	0	0	0	0	24.9	0	0
O=C(CSc1ncnc2ccccc12)NCCc1ccccc1	0	0	0	0	62	79	0
Brc1cc(Br)c2nc3c(cc2c1)CCC3	0	0	0	0	26	71	0
C=CCn1c(SCCCN2C(=O)c3cccc4cccc(c34)C2=O)nnc1-c1cccs1	-	0	-	-	-	-	-
C(=N\Nc1nc2ccccc2[nH]1)/c1c[nH]c2ccccc12	0	-	0	0	33	0	0
SMILES	BJeLR viability	SSB-PriA inh	PrP 5UTR inh	3CLpro inhibitor	PrPC TRFRET	PrPC TRFRET cf	LD9 cytotox
COC(=O)N1CCC(CNC(=O)c2cc3cccc(OC)c3o2)CC1	-	0	-	-	-	-	-
Cn1nc2c(c1NC(=O)c1ccc3ncsc3c1)CCC2	-	0	-	-	-	-	-
O=C(O)c1cc(O)c2c(c1)[C@H]([C@H]1c3cc(C(=O)O)cc(O)c3C(=O)c3c(O[C@@H]4O[C@H](CO)[C@@H](O)[C@H](O)[C@H]4O)cccc31)c1cccc(OC3O[C@H](CO)[C@@H](O)[C@H](O)[C@H]3O)c1C2=O (stereo not given in full)	0	0	0	-	91	0	0
CC(=O)Nc1sc2c(c1-c1nc3ccccc3s1)CCCN(C(C)C)C2	-	-	-	-	37.6	30.2	33.4
O=C(Nc1ccc2c(c1)OCO2)c1cc(C2CCCN(C(=O)C3CCCCC3)C2)on1 (stereo not given)	-	-	-	-	33.3	0	0
CC(=O)OCC(=O)[C@H]1CC[C@H]2[C@@H]3CCC4=CC(=O)CC[C@]4(C)[C@H]3CC[C@]12C	0	0	0	0	0	-	-
Cc1[nH]c2ccccc2c1/C=N/Nc1nc2ccccc2[nH]1	0	-	0	0	30	0	12
CC(NC1CCCCC1)C(O)C12CC3CC(CC(C3)C1)C2 (stereo not given)	0	0	0	0	35.5	28.4	0
c1ccc(-c2cn(C[C@H]3CC[C@@H]([C@@H]4CC[C@H](Cn5cc(-c6ccccc6)nn5)O4)O3)nn2)cc1	0	0	0	0	0	-	-
COc1cc(C(=O)Nc2ccc3c(c2)ncn3C)cc(OC)c1OC	0	0	0	0	77	73	0
CCc1cc2c(=O)c(-c3ccc4c(c3)OCCO4)coc2cc1OS(C)(=O)=O	0	0	0	0	36.4	31.4	0
